Only some compounds are listed: those with a hit (about 3.3% of all), similar ones and a draw of the others.
AmpC inh detg: qHTS Inhibitors of AmpC Beta-Lactamase (assay with detergent). Potency, µM (titrated, usually from 114 µM), for inactives: at the highest dose activity change, negative = inhibition, most hits filed as inhibitors. AmpC hydrolysis of nitrocefin, absorbance 480 nm, 0.01% Triton. AID 485294, 2010. 370,000 compounds, 0.041% hits. P00811;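 also: 0% = no-compound wells and -100% = no-enzyme wells; nearly all actives have a fitted effect of over 25% in size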
Target sequence (P00811 whole entry, looked up): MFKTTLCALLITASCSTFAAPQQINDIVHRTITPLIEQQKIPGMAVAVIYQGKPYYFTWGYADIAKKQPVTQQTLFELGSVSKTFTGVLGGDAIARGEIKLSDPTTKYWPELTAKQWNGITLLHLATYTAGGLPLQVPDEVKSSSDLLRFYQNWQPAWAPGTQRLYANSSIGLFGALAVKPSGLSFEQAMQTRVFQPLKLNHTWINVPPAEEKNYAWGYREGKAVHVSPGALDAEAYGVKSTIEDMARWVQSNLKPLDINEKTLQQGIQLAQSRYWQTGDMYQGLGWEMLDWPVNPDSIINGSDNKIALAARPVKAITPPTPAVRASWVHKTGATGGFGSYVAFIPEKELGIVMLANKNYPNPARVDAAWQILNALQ
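AmpC (5.3 nM in the dispensed reagent) in 20 mM phosphate pH 7.0 with 0.01% (detergent screen) or 0.0001% Triton X-100 was preincubated with compounds for 15 min at room temperature. Nitrocefin was then added from an 800 uM solution, and hydrolysis was followed at 480 nm.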
Sm TGR block: qHTS Assay for the Inhibitors of Schistosoma Mansoni Peroxiredoxins; Schistosoma mansoni thioredoxin glutathione reductase (TGR), Q962Y6; purified TGR, DTNB reduction, TNB absorbance 405 nm; Potency, µM (titrated, usually from 114 µM), for inactives: at the highest dose activity change, negative = inhibition, usual class: inhibitors; 360,000 compounds, 3% hits; also: nearly all actives have a fitted effect of over 60% in size
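Kinetic colorimetric format: TGR-catalysed, NADPH-driven DTNB reduction monitored via TNB absorbance. Enzyme dispensed at 20 nM; compound exposure 15 min at room temperature before reaction start.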
AmpC no deterg: qHTS Inhibitors of AmpC Beta-Lactamase (assay without detergent); AmpC nitrocefin hydrolysis, absorbance 480 nm, 0.0001% Triton; Potency, µM (top dose mostly 57.1 µM), without a hit: at the highest dose activity change, negative = inhibition, usual class: inhibitors; 330,000 compounds, 0.52% hits; P00811;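 also: plate controls were no compound for no effect and no enzyme for full effect; nearly all actives have a fitted effect of over 20% in size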
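AmpC (5.3 nM in the dispensed reagent) in 20 mM phosphate pH 7.0 with 0.01% (detergent screen) or 0.0001% Triton X-100 was preincubated with compounds for 15 min at room temperature. Nitrocefin was then added from an 800 uM solution, and hydrolysis was followed at 480 nm.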
* marks the source's active call; other numbers are inactive results; ? = inconclusive; nt = no result given; [ ] = another dose, or the depositor's remark. Calls follow the shape of the dose curve; as a rule, active = well fitted curve in the direction sought with a large enough effect; inconclusive = small, poorly fitted or top-dose-only effect, or another doubt; inactive = no such curve, though single readings can be large; an effect the other way counts as inactive or inconclusive. Unless noted, % is scaled to controls: 0 for no effect and ±100 for the full control effect; potency is read from the fitted curve at half-maximal effect.

SMILES	AmpC inh detg	Sm TGR block	AmpC no deterg
Cc1cc(C)cc(NC(=O)Nc2ccccc2OCc2cc(=O)n3ccccc3n2)c1	21%	5%	nt
O=C1NC(Cc2ccc(O)cc2)c2nc3ccccc3c(=O)n2-c2ccccc21 (stereo unspecified)	nt	nt	-49%
O=C(NC(=S)NCc1ccccc1)c1cccc([N+](=O)[O-])c1	-13%	-7%	-36%
O=C(CCSCCC(=O)NCc1cccs1)NCc1cccs1	-13%	40µM*	-19%
O=C(Nc1ccccc1N1CCOCC1)C1Cc2ccccc2CN1C(=O)c1ccco1 (stereo unspecified)	1%	?	40%
CCOC(=O)N1CCN(C(=O)C2COc3ccccc3O2)CC1 (stereo unspecified)	-12%	5%	-1%
COc1ccc(NC(=S)Nc2ccc3snnc3c2)cc1	3%	16µM*	-34%
CC(=O)Nc1ccc(NC(=O)CCS(=O)(=O)c2ccc3c(c2)oc(=O)n3C)cc1	-1%	?	-16%
O=C1N=c2ccccc2=C1c1c(O)n(-c2cccc(F)c2)[nH]c1=O	1%	22µM*	-50%
O=C(c1cc(-c2ccc(Cl)cc2)on1)N1CCOCC1	?	0%	-15%
O=C(O)c1cccc(-n2cccc2/C=C2/NC(=O)N(c3ccc(Cl)cc3)C2=O)c1	-6%	?	13µM*
COc1ccc(CCNc2nc(-c3ccc(F)cc3)c(CC(=O)O)s2)cc1OC	9%	4%	-21%
CC(Oc1ccc2c(-c3ccccc3)cc(=O)oc2c1)C(=O)N1CCC[C@@H]1C(N)=O (stereo partly specified)	?	-16%	28%
CCOc1ccc(S(=O)(=O)Nc2cc(NS(=O)(=O)c3ccc(OCC)cc3)cc(C(=O)O)c2)cc1	nt	nt	-20%
CCCOc1ccc(N2C(=O)CC(SCC(N)C(=O)OCC)C2=O)cc1 (stereo unspecified)	-2%	?	0%
Cc1nnc2n(C3CCCCC3)c(=O)c3c4c(sc3n12)COC(C)(C)C4	-6%	40µM*	62%
CC(C)CCNC(=O)N1CCN(S(=O)(=O)c2ccc3c(ccn3C)c2)CC1	4%	5%	nt
Cc1ncc(CSc2nnnn2-c2ccccc2)c(N)n1	?	45µM*	-24%
Oc1ccc(/C=N/N2CCN(C3c4ccccc4-c4ccccc43)CC2)cc1	7%	0%	-25%
O=C(Nc1ccc(Br)cc1)c1ccc(F)c(S(=O)(=O)N2CCc3ccccc32)c1	-2%	3%	nt
CCCN(C(=O)CSc1ncnc2sccc12)c1c(N)n(Cc2ccccc2)c(=O)[nH]c1=O	1%	2%	140%
CC(C)(C)NS(=O)(=O)c1ccc(Oc2ncc(C(F)(F)F)cc2Cl)cc1	-5%	-1%	5µM*
COCCCNS(=O)(=O)c1ccc(Oc2ncc(C(F)(F)F)cc2Cl)cc1	5%	0%	58%
O=C1CC(N2CCCCCC2)C(=O)N1c1ccc2c(c1)OCO2 (stereo unspecified)	-8%	7.9µM*	-25%
CCOC(=O)Nc1ccc(S(=O)(=O)Nc2cc(C)on2)cc1	0%	-13%	-15%
SMILES	AmpC inh detg	Sm TGR block	AmpC no deterg
O=C(CCCSc1ccccc1)Nc1nc(-c2ccccn2)cs1	-5%	-6%	-43%
CCc1ccc(-n2nc(C)c3c(C)cc(=O)n(CC(=O)NCc4ccc(C)cc4)c32)cc1	22%	-5%	nt
COc1ccccc1CNC(=O)c1ccc(CS(=O)Cc2cccc(Cl)c2)o1 (stereo unspecified)	1%	22µM*	46%
CN(O)/C=C/C(=O)c1ccc(Br)cc1	9%	8.9µM*	-21%
Cc1c(NC(=O)COC(=O)CSc2ccc([N+](=O)[O-])cc2)c(=O)n(-c2ccccc2)n1C	?	1%	-9%
CCOc1cc(CN2CCSCC2)ccc1O	?	40µM*	-32%
Cc1ccc(OS(=O)(=O)c2c(C)nn(C)c2Cl)c(C)c1	-15%	-19%	-4%
Cc1cccc(NC(=S)NCC23C=CC(O2)C2C(=O)N(c4ccc(Cl)cc4)C(=O)C23)c1 (stereo unspecified)	-13%	3.2µM*	-40%
Cc1sc2nc(CSCC(=O)N3CC(C)OC(C)C3)[nH]c(=O)c2c1C (stereo unspecified)	-15%	2%	-1%

Screening data from PubChem BioAssay.
